Most compounds without a hit are left out; they make up all but 0.99% or so of the library.
AMA1-RON2 inh = qHTS for Inhibitors of AMA1-RON; Towards Development of Antimalarial Drug Lead: Primary Screen | AlphaScreen AMA1-biotinylated RON2 peptide binding | hit rate 0.2% among 360,000 | Plasmodium falciparum AMA1 (3D7) - RON2 peptide interaction | Potency, µM (highest dose often 58.2 µM), for the others: at the highest dose activity change, negative = inhibition, most hits filed as inhibitors | AID 720542, 2013;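 further: potency means the concentration at half of the fitted maximal effect; 0% = vehicle wells and -100% = peptide control; nearly all actives have a fitted effect of over 45% in size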
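AMA1 (3D7) with his tag at 25 nM final met compounds first, then biotinylated RON2 peptide at 25 nM; detection used donor plus acceptor beads, 10 µg/mL apiece, read by AlphaScreen after 30 min at room temperature.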
AmpC inh detg = qHTS Inhibitors of AmpC Beta-Lactamase (assay with detergent). P00811. AmpC hydrolysis of nitrocefin, absorbance 480 nm, 0.01% Triton. Potency, µM (highest dose often 114 µM), for the others: top-dose activity change, negative = inhibition, hits mostly inhibitors. hit rate 0.041% among 370,000. AID 485294, 2010;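 further: potency means the concentration at half of the fitted maximal effect; 0% = no-compound wells and -100% = no-enzyme wells; nearly all actives have a fitted effect of over 25% in size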
Target sequence (P00811 whole entry, looked up): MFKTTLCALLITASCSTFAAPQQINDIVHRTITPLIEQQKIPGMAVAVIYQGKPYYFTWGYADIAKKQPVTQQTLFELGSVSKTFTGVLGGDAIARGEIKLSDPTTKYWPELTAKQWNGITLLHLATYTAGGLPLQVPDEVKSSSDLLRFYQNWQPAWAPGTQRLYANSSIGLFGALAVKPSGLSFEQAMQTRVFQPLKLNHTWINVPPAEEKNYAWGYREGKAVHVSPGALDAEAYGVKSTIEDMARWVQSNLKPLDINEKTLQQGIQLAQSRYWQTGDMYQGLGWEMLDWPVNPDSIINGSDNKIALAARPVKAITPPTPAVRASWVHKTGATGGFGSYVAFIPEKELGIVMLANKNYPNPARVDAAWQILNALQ
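20 mM phosphate pH 7.0 + 0.01% (detergent screen) or 0.0001% Triton X-100; 5.3 nM AmpC reagent; cpd preinc 15 min RT; nitrocefin (800 uM stock) to start; A480 q20 s × 4 min; Activity was normalised to no-enzyme and no-compound control wells.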
SARS PLpro yeast-1 = qHTS of Yeast-based Assay for SARS-CoV PLP; Potency, µM (titrated, usually from 32.9 µM), without a hit: at the highest dose activity, positive = growth rescue, usual class: activators; S. cerevisiae expressing SARS-CoV PLpro, growth rescue; hit rate 0.19% among 330,000; calls by dose curve; further: potency means the concentration at half of the fitted maximal effect; 0% is about no effect; nearly all actives have a fitted effect of over 55% in size
AmpC inh no detg = qHTS Inhibitors of AmpC Beta-Lactamase (assay without detergent) | P00811 | AmpC nitrocefin hydrolysis, absorbance 480 nm, 0.0001% Triton | Potency, µM (highest dose often 57.1 µM), for inactives: top-dose activity change, negative = inhibition, most hits filed as inhibitors | hit rate 0.52% among 330,000 | AID 485341, 2010;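 further: potency means the concentration at half of the fitted maximal effect; plate controls were no compound for no effect and no enzyme for full effect; nearly all actives have a fitted effect of over 20% in size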
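AmpC (5.3 nM in the dispensed reagent) in 20 mM phosphate pH 7.0 with 0.01% (detergent screen) or 0.0001% Triton X-100 was preincubated with compounds for 15 min at room temperature. Nitrocefin was then added from an 800 uM solution, and hydrolysis was followed at 480 nm.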
NS1 inh = qHTS Assay for Inhibitors of Influenza NS1 Protein Function; Potency, µM (doses to about 46.1 µM), for the others: top-dose activity, positive = more growth; hit rate 0.4% among 270,000; AID 2326, 2010; calls by dose curve; further: potency means the concentration at half of the fitted maximal effect; actives are rising curves; nearly all actives have a fitted effect of over 50% in size
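Read-out: OD600 growth recovery of NS1-expressing budding yeast. Cells grown overnight at 30C in -URA glucose medium, washed, resuspended and diluted 1:100 in 2% galactose assay medium, pH 6.0. Same strain lacking NS1 served as positive control.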
SARS PLpro yeast-2 = qHTS of Yeast-based Assay for SARS-CoV PLP: Hit Validation | shares compounds with SARS PLpro yeast-1 | yeast expressing SARS-CoV PLpro, growth phenotype rescue | calls only | hit rate 19% among 1,000 | AID 652038, 2013; call rule not given here
Active calls of the source: *; i = inactive; ? = inconclusive; . = no result given; + = active, no number; [ ] = dose if it differs, or a comment. Unless noted, the call rests on the fitted dose curve; in most records, active means well fitted curve in the direction sought with a large enough effect; inconclusive means small, poorly fitted or top-dose-only effect, or another doubt; inactive means no such curve, though single readings can be large; an effect the other way counts as inactive or inconclusive.

SMILES	AMA1-RON2 inh	AmpC inh detg	SARS PLpro yeast-1	AmpC inh no detg	NS1 inh	SARS PLpro yeast-2
O=C(COC(=O)c1ccccc1NCCO)NNC(=O)c1cccs1	45%	?	?	-7%	.	i
[Cl][Pd][Cl].[S-]C1=C2N=CN[C-]2[NH+]=C[N-]1.[S-]c1ncnc2[nH]cnc12	.	.	.	.	-11%	.
CCC1=NN2C(=N)/C(=C\c3cccn3-c3c(C)cccc3C)C(=O)N=C2S1	55%	?	0%	-37%	.	.
O=C(COc1ccccc1)NCC(c1ccc(Cl)cc1)N1CCCCC1 (stereo not given)	.	11%	.	.	.	.
COc1ccc(CN2CCN(Cc3ccco3)CC2)cc1	-16%	-9%	-2%	-12%	4%	.
COc1cccc(CNC(=O)c2ccc3c(c2)nc2n3CCCCC2)c1OC	.	16%	.	.	.	.
COc1ccc(NC(=O)c2ccccc2NC(=O)C2CCCCC2C(=O)O)cc1 (stereo not given)	3%	.	.	.	.	.
C=CCC(CC=C)(CNC(=O)C(=O)Nc1ccc(C(=O)OCC)cc1)c1ccccc1	.	14%	.	.	.	.
Cc1c(C(=O)OCC2CCCO2)[nH]c2c1C(=O)CC(c1ccco1)C2 (stereo not given)	-13%	0%	?	-18%	-10%	i
C/C(CC(=O)NC1CCCCCC1)=N\NC(=O)c1cnccn1	67%	-15%	3.5µM*	-21%	-6%	i
CCN(CC)C(=O)c1ccc2c(c1)N(Cc1ccc(C(F)(F)F)cc1)C(=O)c1ccccc1S2	.	2%	.	.	.	.
CN(C)c1ccc(CNC(=O)CN2C(=O)C3CCCCN3c3ccc(C(=O)N4CCCC4)cc32)cc1 (stereo not given)	.	-5%	.	.	.	.
Cc1ccc(SCCCCN2C(=O)NC(C)(C)C2=O)cc1	1%	-14%	?	32%	-5%	i
O=C(N/N=C/c1c(O)n(-c2ccccc2Cl)c(=O)c2ccccc12)c1cccnc1	44%	-3%	5.6µM*	-14%	.	i
CCOC(=O)c1c(C)[nH]c(C(=O)CN2C(=O)NC3(CCCC3)C2=O)c1C	-6%	-1%	0%	-3%	0%	.
COc1ccc(/C=N/NC(=O)CCOc2ccccc2C)cc1OC	-2%	-15%	1%	-1%	24%	.
O=C(CNC(=O)c1cccc(Br)c1)N/N=C/c1cc(Br)cc(Br)c1O	42%	5%	3.5µM*	11µM*	.	+
O=C(COc1ccccc1Cl)OCc1cc(=O)n2nc(C3CCCCC3)sc2n1	.	11%	.	.	.	.
O=C(Nc1ccccn1)c1ccc([N+](=O)[O-])o1	-28%	-11%	10µM*	-22%	-23%	i
Cc1cc(NC(=O)c2cccn2-c2nnc(N3CCCCC3)s2)ccc1Br	.	-2%	.	.	.	.
CC(C)C(=O)NC(c1cccs1)c1cc([N+](=O)[O-])c2cccnc2c1O (stereo not given)	18%	?	?	-49%	-5%	i
CCNc1c([N+](=O)[O-])c(=O)oc2ccccc12	7%	0%	0%	-22%	2%	.
Cc1ccc(OCC(=O)N/N=C\c2c(C)[nH]n(-c3ccccc3)c2=O)c([N+](=O)[O-])c1	36%	-3%	5.6µM*	-34%	0%	+
CCNC(=S)N/N=C/c1cccs1	-24%	1%	?	-15%	2%	+
CCOc1ccc(CNC(=S)NCc2ccc(OCC)cc2)cc1	17%	-1%	13µM*	-9%	10%	+
SMILES	AMA1-RON2 inh	AmpC inh detg	SARS PLpro yeast-1	AmpC inh no detg	NS1 inh	SARS PLpro yeast-2
CCn1c(C)c(C)c2cc(C(=O)NCc3ccc(OC)cc3OC)ccc21	.	3%	.	.	.	.
CS(=O)(=O)N1CCN(c2ccccc2NC(=S)NC(=O)c2cccs2)CC1	-2%	-2%	-1%	-16%	6%	.
CCOC(=O)CSc1nc2ccccc2c(=O)n1C	8%	-1%	?	-13%	-14%	i
O=C(Cc1csc(NC(=O)c2ccccc2)n1)NO	104%	?	0%	-9%	.	.
Cc1ccccc1OCCOC(=O)c1cc(S(=O)(=O)N2CCCCC2)ccc1N1CCOCC1	-28%	-11%	10µM*	68%	.	?
CC(C)N1C/C(=C/c2ccsc2)C(=O)/C(=C/c2ccsc2)C1	-24%	-10%	22µM*	-17%	-10%	i
Cc1cc(O)c(CN(C)C)c2c1C(=O)/C(=C/c1ccco1)O2	6%	0%	0%	-4%	8%	.
Cc1cc(C)c(S(=O)(=O)N2CCCOC2CNC(=O)C(=O)NCCCn2ccnc2)c(C)c1 (stereo not given)	7%	?	?	-19%	0%	?
CC1(C)NC(=O)N(CCSc2ccc(Cl)cc2)C1=O	10%	-4%	1%	31%	-6%	.
CCc1nnc(NC(=O)c2ccc(S(=O)(=O)N3CCc4ccccc4C3)cc2)s1	1%	-9%	-6%	-6%	7%	.
Cn1cccc1-c1cc(C(=O)N/N=C/c2ccc(Cl)cc2)[nH]n1	9%	?	-16%	-39%	5%	.
CC1(C)CC(=O)C(C=NCCN2CCN(C(=S)Nc3ccccc3)CC2)=C(O)C1	23%	-7%	?	1%	-22%	i
Cc1ccc(NC(=O)c2ccc(OC(=O)COc3ccc(Cl)cc3C)cc2)cc1	12%	?	6%	-11%	3%	.
COC(=O)CNC(c1ccccc1)c1cc(C)ccc1NC(=O)c1cccc(Cl)c1 (stereo not given)	2%	-9%	?	-22%	-37%	i
O=C(Nc1ccccc1C(=O)O)c1cccc(NC(=O)c2ccccc2Cl)c1	-2%	?	-3%	-25%	2%	.
O=C(N/N=C/c1cccc([N+](=O)[O-])c1)c1cc(-c2ccccc2)nc2ccccc12	0%	-5%	-5%	-12%	4%	.
O=C(O)c1cccc2c1C(=O)c1ccccc1C2=O	-11%	-16%	1%	-18%	.	.
COc1cccc(NC(=O)Cn2c(=O)n(Cc3ccccc3)c(=O)c3c2c2cc(C)ccc2n3C)c1	.	1%	.	.	.	.
O=C(Nc1ccccc1)N1CCCC(c2nc(-c3cccs3)no2)C1 (stereo not given)	-5%	1%	16µM*	-21%	-62%	i
O=C(CCCN1C(=O)/C(=C/c2ccccc2Cl)SC1=S)NNC(=O)c1ccc(Cl)cc1	37%	-9%	1%	-19%	3%	.
